The source made the active and inactive calls. Calls come from the whole dose curve; as a rule, active = well fitted curve in the direction sought with a large enough effect in the repeat runs; inconclusive = weak or mixed curves; inactive = flat fitted curve, though single readings scatter.

This note sets out measurements from PubChem BioAssay (Tox21).

A short description of this test: qHTS assay to test for compound auto fluorescence at 460 nm (blue) in HEK293 cells (AID 720678). The following applies: blue autofluorescence 405/460 nm; series mostly up to 91.3 µM. An excerpt: National Center for Advancing Translational Sciences [NCATS]
NIH Chemical Genomics Center [NCGC]
U.S. Environmental Protection Agency [EPA]
National Institutes of Environmental Health Sciences [NIEHS]
National Toxicology Program [NTP]
U.S. Food and Drug Administration [FDA]
Compound auto fluorescence often interferes with screening of the compound library against various biological targets and signaling pathways. Some of these compounds may have fluorophoric properties. Such properties may interfere with the assay outputs resulting in false positives and/or negatives. To decrease such complications and ensure the compound activities are relevant in terms of biological response, the Tox21 10K compound library was screened for auto fluorescence.
From the fluorophores used as reporter signals in our screening assays, the auto fluorescence equivalencies of compounds against three fluorophores have been evaluated: Triamterene, Fluorescein and Rose Bengal sodium for blue, green and red fluorescence, respectively. The fluorescence intensities were measured using Excitation/Emission wavelengths at 405/460nm, 485/535nm and 540/590nm for blue, green and red labels, respectively. This assay includes the blue fluorescence data.
Tox21 Assay Protocol Summary:
2,000 HEK293 cells in 5 uL of culture medium containing 10% dialyzed FBS per well were dispensed into black wall/clear bottom 1536-well plates using a Multidrop Combi Dispenser (Thermo Scientific). The assay plates were incubated for 4-5 hr at 37C to allow cell attachment to the well bottom, followed by the transfer of 23 nL compound or DMSO vehicle by a pintool work station (Kalypsys, San Diego, CA). After the assay plates were incubated overnight at 37C and 5% CO2, fluorescence intensities in the assay plates were measured by an Envision (PerkinElmer, Shelton, CT) plate reader using three labels for measuring blue, green and red fluorescence at […] 460, 535 and 590nm respectively.
(In qHTS, concentration-response curves come from the screen itself.)
On to `CCOP(=S)(OCC)SCSP(=S)(OCC)OCC`, for which the call was inactive. The entry for `Nc1ccccc1Cl` is “inactive”. The entry for `CCN(CC)C(C)C(=O)c1ccccc1` (stereo not given) is “inactive”. The entry for `ClC(Cl)C(Cl)Cl` is “inactive”. In the case of `CCOP(=S)(OCC)Oc1nc(Cl)n(C(C)C)n1`, the compound was called inactive. The entry for `CC(Oc1ccc(Oc2ncc(C(F)(F)F)cc2Cl)cc1)C(=O)O` (stereo not given) is “inactive”; for `O=C(CCN1CC1)OCC(CO)(COC(=O)CCN1CC1)COC(=O)CCN1CC1` it is “inactive”. In the case of `O=[N+]([O-])c1cc(Cl)c(Cl)c(Cl)c1`, the call was inactive.

As for `NC(=O)c1cc([N+](=O)[O-])cc([N+](=O)[O-])c1`, the compound was called inactive. The entry for `CCOP(=S)(OCC)SCSc1ccc(Cl)cc1` is “inactive”; for `CC(C)CP(=S)(S)CC(C)C` it is “inactive”. The entry for `COC(=O)c1ccccc1S(=O)(=O)NC(=O)Nc1nc(C)cc(C)n1` is “inactive”. The entry for `ClC(Br)Br` is “inactive”; for `CCOC(=O)/C=C(C)/C=C/C[C@@H](C)CCCC(C)C` it is “inactive”. For `CS(=O)(=O)c1cc(C(F)(F)F)ccc1C(=O)c1cnoc1C1CC1`, the outcome was inactive. The entry for `OCCSCSCCO` is “inactive”; for `C=C(C)[C@@H]1CC=C(C=O)CC1` it is “inactive”. The entry for `O=C1CN=C(c2ccccc2)c2cc([N+](=O)[O-])ccc2N1` is “inactive”; for `CNC(=O)N(C)c1nc2ccccc2s1` it is “inactive”. The entry for `CC(CCc1ccccc1)NC(C)C(O)c1ccc(O)cc1` (stereo not given) is “inactive”; for `OC(c1ccc(F)cc1)(c1cncnc1)c1ccccc1Cl` (stereo not given) it is “inactive”; for `CC(C)(C)OC(=O)c1ncn2c1[C@@H]1CCCN1C(=O)c1c(Br)cccc1-2` it is “inactive”.

On to `Nc1cc2c3c(c1)C(c1ccccc1)=N[C@@H](NC(=O)c1cccnc1)C(=O)N3CC2`, for which the call was inactive. The entry for `CC1(C)COP(Oc2ccccc2)OC1` is “inactive”; for `COc1cc(OC)nc(NC(=O)NS(=O)(=O)c2ncccc2C(=O)N(C)C)n1` it is “inactive”. The entry for `O=C1c2ccccc2C(=O)c2ccccc21` is “inactive”; for `CSc1nc(N=[N+]=[N-])nc(NC(C)C)n1` it is “inactive”. The entry for `CCSC(=O)N(CC)C1CCCCC1` is “inactive”; for `CC1CN1P(=O)(N1CC1C)N1CC1C` (stereo not given) it is “inactive”; for `COc1cc(C[C@@H](C)N)c(OC)cc1C` it is “inactive”. Take `CC(C)NCC(O)c1ccc(N)c(C#N)c1` (stereo not given): the outcome was inactive. The entry for `CN1C[C@@H](NS(=O)(=O)N(C)C)C[C@@H]2c3cccc4c3c(cn4C)C[C@H]21` is “inactive”; for `NC(=S)C(N)=S` it is “inactive”; for `O=CNC(N1CCN(C(NC=O)C(Cl)(Cl)Cl)CC1)C(Cl)(Cl)Cl` (stereo not given) it is “inactive”.

Turning to `CCNc1nc(NC(C)C)nc(OC)n1`, the compound was called inactive. For `CCN(CC)CCOC(=O)C(C)(c1ccccc1)c1ccccc1`, the outcome was inactive. The entry for `Cc1cc(C)c(C(=O)P(=O)(C(=O)c2c(C)cc(C)cc2C)c2ccccc2)c(C)c1` is “inactive”.

For the compound `CCN(CC)C(=O)[C@@H]1C=C2c3cccc4[nH]cc(c34)C[C@H]2N(C)C1`, the result was inactive.

As to `CCCCP(CCCC)CCCC`, the compound was called inactive. The entry for `CC(C)(C)C(=O)C(Oc1ccc(Cl)cc1)n1cncn1` (stereo not given) is “inactive”.
